Inconclusive results are not listed. Where a call stands in place of a potency, no number is given. Unmarked numbers belong to inactive results. Calls of active or inactive are those of the source. Calls come from the whole dose curve; as a rule, active = well fitted curve in the direction sought with a large enough effect; inconclusive = small, poorly fitted or top-dose-only effect, or another doubt; inactive = no such curve, though single readings can be large; an effect the other way counts as inactive or inconclusive.
Assays:
[1] = target: Rap guanine nucleotide exchange factor 3 (Homo sapiens) (UniProt O95398); assay: Confirmatory qHTS for antagonist of cAMP-regulated guanine nucleotide exchange factor 3 (EPAC1) (AID 1645880); conditions: EPAC1 Rap1B-BODIPY-GDP exchange, fluorescence; activity, negative = inhibition: at 115 µM (top of the series); note: nearly all actives have a fitted effect of over 55% in size; note: potency is the fitted concentration of half-maximal effect
How it was run: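 Released BODIPY-GDP fluoresces less than Rap1-bound BODIPY-GDP; the signal is followed at 480/540 nm at 5-min intervals over 30 min, after 5 min at room temperature. Reactions contain 100 nM EPAC1, 250 nM RAP1B-BODIPY-GDP and 50 uM GDP; results are normalized to ATA and DMSO.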

[2] = target: Rap guanine nucleotide exchange factor 3 (Homo sapiens) (UniProt O95398); assay: Confirmatory qHTS for agonist of cAMP-regulated guanine nucleotide exchange factor 3 (EPAC1) (AID 1645881);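 note: EPAC1 catalysed release of BODIPY-GDP from Rap1B seen as fluorescence loss; nearly all actives have a fitted effect of over 75% in size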
[3] = target: Rap guanine nucleotide exchange factor 4 (Homo sapiens) (UniProt Q8WZA2); assay: Confirmatory qHTS for agonist of cAMP-regulated guanine nucleotide exchange factor 4 (EPAC2) (AID 1645884);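 note: nucleotide exchange releases bodipy-GDP from Rap1 and this lowers its fluorescence; nearly all actives have a fitted effect of over 65% in size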
[4] = target: Rap guanine nucleotide exchange factor 3 (Homo sapiens) (UniProt O95398); assay: Counterscreen qHTS for antagonist of cAMP-regulated guanine nucleotide exchange factor 3 (EPAC1) (AID 1645888)
How it was run: (§1)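 Measured: fluorescence of BODIPY-GDP bound to Rap1B, which falls as exchange proceeds. Conditions include 50 uM competing GDP, 5 and 30 min reads, and a later cAMP challenge for antagonist detection.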

[5] = target: Rap guanine nucleotide exchange factor 3 (Homo sapiens) (UniProt O95398); assay: Counterscreen qHTS for agonist of cAMP-regulated guanine nucleotide exchange factor 3 (EPAC1) (AID 1645889); note: nearly all actives have a fitted effect of over 40% in size; note: potency is the fitted concentration of half-maximal effect
How it was run: as §1

Chain of Rap guanine nucleotide exchange factor 3 (Homo sapiens) (O95398 whole entry, looked up): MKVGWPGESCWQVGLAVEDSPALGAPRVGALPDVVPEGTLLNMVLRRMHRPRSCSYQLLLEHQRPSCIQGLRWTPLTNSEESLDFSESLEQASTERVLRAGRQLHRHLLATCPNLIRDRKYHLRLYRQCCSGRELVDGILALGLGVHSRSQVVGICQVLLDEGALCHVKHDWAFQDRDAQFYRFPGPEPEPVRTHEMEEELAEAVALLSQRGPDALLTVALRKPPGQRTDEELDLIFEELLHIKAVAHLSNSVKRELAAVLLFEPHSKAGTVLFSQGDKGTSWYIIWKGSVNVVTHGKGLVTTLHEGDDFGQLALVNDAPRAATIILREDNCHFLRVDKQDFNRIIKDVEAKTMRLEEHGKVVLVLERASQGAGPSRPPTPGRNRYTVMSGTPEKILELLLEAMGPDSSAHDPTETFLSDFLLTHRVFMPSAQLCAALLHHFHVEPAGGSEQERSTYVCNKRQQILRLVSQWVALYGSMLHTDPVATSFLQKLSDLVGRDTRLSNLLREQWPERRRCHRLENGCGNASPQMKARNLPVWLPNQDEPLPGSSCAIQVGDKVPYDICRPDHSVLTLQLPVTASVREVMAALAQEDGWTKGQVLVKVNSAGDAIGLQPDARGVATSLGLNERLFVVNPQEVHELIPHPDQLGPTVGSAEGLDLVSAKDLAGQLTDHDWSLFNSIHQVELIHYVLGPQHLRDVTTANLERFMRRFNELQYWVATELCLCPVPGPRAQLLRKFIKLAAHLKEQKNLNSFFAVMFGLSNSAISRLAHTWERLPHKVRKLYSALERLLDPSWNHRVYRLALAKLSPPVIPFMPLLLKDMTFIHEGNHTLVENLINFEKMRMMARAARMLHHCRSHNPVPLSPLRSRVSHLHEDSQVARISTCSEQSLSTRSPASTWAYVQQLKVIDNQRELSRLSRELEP
Chain of Rap guanine nucleotide exchange factor 4 (Homo sapiens) (Q8WZA2 whole entry, looked up): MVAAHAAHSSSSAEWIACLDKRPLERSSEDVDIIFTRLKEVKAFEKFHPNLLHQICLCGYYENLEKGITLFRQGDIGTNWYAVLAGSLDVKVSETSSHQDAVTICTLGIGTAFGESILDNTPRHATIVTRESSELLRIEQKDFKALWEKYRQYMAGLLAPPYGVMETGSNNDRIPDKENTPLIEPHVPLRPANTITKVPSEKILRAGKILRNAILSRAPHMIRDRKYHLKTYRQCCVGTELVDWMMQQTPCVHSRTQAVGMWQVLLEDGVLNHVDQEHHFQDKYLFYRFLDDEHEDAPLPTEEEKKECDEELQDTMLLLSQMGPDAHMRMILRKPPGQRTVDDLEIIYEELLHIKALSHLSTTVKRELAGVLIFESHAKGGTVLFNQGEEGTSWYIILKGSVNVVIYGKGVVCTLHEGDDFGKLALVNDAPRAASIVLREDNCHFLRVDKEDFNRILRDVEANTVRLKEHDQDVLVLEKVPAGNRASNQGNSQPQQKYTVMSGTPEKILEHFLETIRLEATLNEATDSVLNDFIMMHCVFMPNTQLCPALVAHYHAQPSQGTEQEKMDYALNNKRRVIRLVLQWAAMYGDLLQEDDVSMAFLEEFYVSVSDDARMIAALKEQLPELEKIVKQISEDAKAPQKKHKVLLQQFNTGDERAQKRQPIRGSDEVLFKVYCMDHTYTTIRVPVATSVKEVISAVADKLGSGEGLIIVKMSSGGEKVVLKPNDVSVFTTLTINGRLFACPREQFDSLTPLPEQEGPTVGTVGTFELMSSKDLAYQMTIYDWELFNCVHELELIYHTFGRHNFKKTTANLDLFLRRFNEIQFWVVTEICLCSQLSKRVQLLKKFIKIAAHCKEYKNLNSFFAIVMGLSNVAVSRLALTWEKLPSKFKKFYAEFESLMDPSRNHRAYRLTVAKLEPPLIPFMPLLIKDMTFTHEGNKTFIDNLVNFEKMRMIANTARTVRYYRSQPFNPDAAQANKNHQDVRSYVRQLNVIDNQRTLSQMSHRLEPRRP

Structure (SMILES)	Potency [1]	Potency [2]	Potency [3]	Potency [4]	Potency [5]	activation [3]	activity change, negative = inhibition [4]	activation [5]
Cc1ccc2oc(C(=O)N(Cc3ccc(N(C)C)cc3)CC3CCCO3)c(C)c2c1 (stereo not drawn)	inactive	inactive	inactive	inactive	inactive	–	–	–
Cc1noc(C)c1C(=O)N(CC(C)C)c1nc2ccccc2s1	inactive	inactive	inactive	inactive	inactive	–	–	–
Brc1ccc(C2Nc3cccc4cccc(c34)N2)cc1	inactive	inactive	inactive	inactive	inactive	–	–	–
O=C(COc1ccccc1Br)Nc1ccccc1C(F)(F)F	inactive	inactive	inactive	inactive	inactive	–	–	–
COc1ccc([C@H]2CC(=O)C=C(c3cc(OC)ccc3OC)C2)cc1	inactive	inactive	inactive	inactive	inactive	–	–	–
CC(C)(C(=O)N1CCC1(C)C(=O)NS(=O)(=O)c1cccc(Cl)c1)c1ccccc1 (stereo not drawn)	75.7 µM (active)	inactive	inactive	inactive	inactive	–	–	–
O=C1CCc2cc(S(=O)(=O)NCc3ccc(F)cc3)cc3c2N1CC3	inactive	inactive	inactive	inactive	inactive	–	–	–
CCOC(=O)c1c(NC(=O)/C=C/c2ccc3c(c2)OCO3)sc(C)c1CC	inactive	inactive	inactive	inactive	inactive	–	–	–
O=C1C=CC(=O)c2c(O)c(N3CCN(CCO)CC3)c(Cl)c(O)c21	37.9 µM (active)	inactive	inactive	inactive	inactive	–	–	–
Cc1ccc(C)c(N2CCN(C(=O)CCCn3c(=O)c4cccn4c4cccnc43)CC2)c1	inactive	inactive	–	–	8.9 nM (active)	6.05% [at 17.1 µM, percent relative to cAMP agonist control]	-21.9% [at 30.8 µM]	–
COC(=O)C1=CN(Cc2cccs2)C=C(C(=O)OC)C1c1cccc(Cl)c1	inactive	inactive	–	–	–	2.31% [at 17.1 µM, percent relative to cAMP agonist control]	-4.15% [at 30.8 µM]	24.6% [at 30.8 µM]
Cc1cc(S(=O)(=O)N2CCN(CC(=O)N(C)Cc3ccccc3)CC2)ccc1Br	inactive	inactive	inactive	inactive	inactive	–	–	–
COc1ccccc1OCCOc1ccc(/C=C2\C(=N)N3N=C(S(C)(=O)=O)SC3=NC2=O)cc1	67.5 µM (active)	inactive	inactive	inactive	inactive	–	–	–
COCCN(CCOC)Cc1cc(=O)oc2cc(C)c(Cl)cc12	inactive	inactive	inactive	inactive	inactive	–	–	–
O=C(O)CCSc1nnc(COc2cccc3ccccc23)n1-c1cccc(Cl)c1	inactive	inactive	inactive	inactive	inactive	–	–	–
O=C(N/N=C/c1c(O)n(-c2ccccc2Cl)c(=O)c2ccccc12)C1COc2ccccc2O1 (stereo not drawn)	42.6 µM (active)	inactive	inactive	inactive	inactive	–	–	–
COC(=O)c1cn(C(=O)c2ccccc2Cl)c2ccccc12	inactive	inactive	–	–	–	7.27% [at 17.1 µM, percent relative to cAMP agonist control]	-1.26% [at 30.8 µM]	20.7% [at 30.8 µM]
COc1ccc(C2CC(=O)c3ccccc3O2)cc1 (stereo not drawn)	inactive	inactive	inactive	inactive	inactive	–	–	–
Cc1ccc(SCCSc2ncccn2)cc1	inactive	inactive	–	–	–	-2.5% [at 17.1 µM, percent relative to cAMP agonist control]	-17.4% [at 30.8 µM]	-4.72% [at 30.8 µM]
COc1cc(/C=C2\SC(=S)N(NC(=O)c3ccc(O)cc3)C2=O)ccc1O	75.7 µM (active)	inactive	inactive	inactive	inactive	–	–	–
COc1ccc(-c2csc3ncn(-c4ccc(C)cc4)c(=O)c23)cc1OC	inactive	inactive	inactive	inactive	inactive	–	–	–
CCN(CC)CCN(C(=O)c1cc2ccccc2cc1OC)c1nc2ccc(F)cc2s1	inactive	inactive	inactive	inactive	inactive	–	–	–
Cn1c(=O)c2c(nc(NCCc3ccccc3)n2CC(=O)NCCc2ccccc2)n(C)c1=O	inactive	inactive	inactive	inactive	inactive	–	–	–
COCCn1c(SCc2ccccc2F)nc2ccccc2c1=O	inactive	inactive	–	–	–	4.59% [at 17.1 µM, percent relative to cAMP agonist control]	-6.24% [at 30.8 µM]	12.3% [at 30.8 µM]
Cc1ccc(-c2noc(CSc3nnnn3C3CCCCC3)n2)cc1	inactive	inactive	inactive	inactive	inactive	–	–	–
COc1cc(OC)c2c(-c3ccccc3)cc(=O)oc2c1C(CC(=O)N1CCOCC1)c1ccc2c(c1)OCO2 (stereo not drawn)	inactive	inactive	–	–	–	1.13% [at 17.1 µM, percent relative to cAMP agonist control]	-9.45% [at 30.8 µM]	–

Structure (SMILES)	Potency [1]	Potency [2]	Potency [3]	Potency [4]	Potency [5]	activation [3]	activity change, negative = inhibition [4]	activation [5]
Cc1onc(-c2c(Cl)cccc2Cl)c1C(=O)c1ccc(F)cc1	inactive	inactive	inactive	inactive	inactive	–	–	–
CC(C)c1ccc(OCC(=O)Nc2cccc(C(=O)Nc3ccccc3C(=O)O)c2)cc1	75.7 µM (active)	inactive	inactive	inactive	inactive	–	–	–
COc1ccc(N=C2NC(=O)S/C2=C\c2ccc(N(C)C)cc2)cc1	inactive	inactive	inactive	inactive	inactive	–	–	–
CC1=C(C(=O)OCc2ccccc2)C(c2ccc(Cl)cc2Cl)NC(=O)N1CCCCCC(=O)O (stereo not drawn)	75.7 µM (active)	inactive	inactive	inactive	inactive	–	–	–
CCCS(=O)(=O)NC(=O)C1(C)CCN(C(=O)c2cccc(OC(F)(F)F)c2)C1 (stereo not drawn)	inactive	inactive	inactive	inactive	inactive	–	–	–
CCOC(=O)c1c(-c2ccccc2)oc2ccc(OCC)cc12	inactive	inactive	inactive	inactive	inactive	–	–	–
Cc1ccc2nc(N3C(=O)C(O)=C(C(=O)c4ccc(C)o4)C3c3ccc(O)cc3)sc2c1 (stereo not drawn)	37.9 µM (active)	inactive	inactive	inactive	inactive	–	–	–
O=C1C=C(c2ccccc2Oc2ccccc2)C[C@@H](c2ccc(F)cc2)C1	inactive	inactive	inactive	inactive	inactive	–	–	–
O=C(O)CSc1cc(NS(=O)(=O)c2ccc(Cl)cc2)c2ccccc2c1O	75.7 µM (active)	inactive	inactive	inactive	–	–	–	–
Cc1cc(/C=C2\SC(=S)NC2=O)c(C)n1-c1ccc(O)cc1	84.9 µM (active)	inactive	inactive	inactive	inactive	–	–	–
COc1ccc(-c2csc(NC(=O)c3ccc(C(C)(C)C)cc3)c2C(=O)O)cc1	37.9 µM (active)	inactive	inactive	inactive	inactive	–	–	–
COc1ccccc1CN(C(=O)CNC(=O)c1ccco1)C(C(=O)NCC1CCCO1)c1ccc(OC)c(OC)c1 (stereo not drawn)	inactive	inactive	inactive	inactive	inactive	–	–	–
CS(=O)(=O)c1ccc2c(c1)SC1=NC(=O)/C(=C/c3ccco3)C(=N)N12	12 µM (active)	inactive	inactive	inactive	inactive	–	–	–
CC(C1CC1)N(C(=O)NC1CCS(=O)(=O)C1)c1ccccc1 (stereo not drawn)	inactive	inactive	inactive	inactive	inactive	–	–	–
Cc1ccc(/C=C2\S/C(=N/S(=O)(=O)c3cccs3)NC2=O)cc1	67.5 µM (active)	inactive	inactive	inactive	inactive	–	–	–
COc1ccccc1C1CCN(c2ccc(CO)cc2[N+](=O)[O-])CC1	inactive	inactive	inactive	inactive	inactive	–	–	–
COc1ccccc1C1CC(=O)Oc2cc(C)cc(C)c21 (stereo not drawn)	inactive	inactive	–	–	–	3.14% [at 17.1 µM, percent relative to cAMP agonist control]	-8.23% [at 30.8 µM]	7.71% [at 30.8 µM]
CCCNC(=O)Cn1c(=O)/c(=C/c2ccc(-c3ccc([N+](=O)[O-])cc3)o2)s/c1=C\C(=O)C(C)(C)C	37.9 µM (active)	inactive	inactive	inactive	5010 nM (active)	–	–	–
CCC(C(=O)OC(C)C)c1ccc2ccccc2c1 (stereo not drawn)	inactive	inactive	inactive	inactive	inactive	–	–	–
Cc1ccc(S(=O)(=O)N2[C@@H](c3ccc(F)cc3)C(C(=O)O)=CC[C@H]2c2ccc(C(C)C)cc2)cc1	75.7 µM (active)	inactive	inactive	inactive	inactive	–	–	–
Cc1ccc(C)c(Cn2cnc3ccccc3c2=O)c1	inactive	inactive	inactive	inactive	inactive	–	–	–
O=C(O)c1ccccc1-c1ccccc1C(=O)Nc1ccc2c(c1)oc(=O)c1ccccc12	75.7 µM (active)	inactive	inactive	inactive	inactive	–	–	–
O=C(c1ccc(-c2ccccc2Cl)o1)N1CCC1	inactive	inactive	–	–	–	0.137% [at 17.1 µM, percent relative to cAMP agonist control]	-16.6% [at 30.8 µM]	3.77% [at 30.8 µM]
CCC(CC)NC(=O)c1ccccc1Oc1ccccc1	inactive	inactive	–	–	–	3.85% [at 17.1 µM, percent relative to cAMP agonist control]	6.83% [at 30.8 µM]	13.2% [at 30.8 µM]
C#CCOc1nc(C)cc(C)c1S(=O)(=O)c1ccccc1C	inactive	inactive	–	–	–	-13.7% [at 17.1 µM, percent relative to cAMP agonist control]	-7.83% [at 30.8 µM]	-3.33% [at 30.8 µM]
